Screening results as filed in PubChem.
POLK inh = DNA polymerase kappa (human) inhibition. Potency, µM (series often up to 107 µM), inactives show top-dose activity, negative = inhibition, hits mostly inhibitors. purified Pol kappa, fluorescent DNA synthesis assay, 10 min. hit rate 0.53% among 400,000. Q9UBT6; further: on the % scale 0 is the no-effect control and ±100 the full control effect
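Readout: fluorescence, taken kinetically at 0 and 10 min. Conditions: 10 nM Pol kappa, 15 min RT compound preincubation, 50 nM substrate final. Controls: enzyme-free buffer wells.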
POLI inh = blocks human DNA polymerase iota activity; hit rate 1% among 390,000; Pol iota fluorescent replication assay, 10 min; Q9UNA4; Potency, µM (titrated, usually from 115 µM), for the others: top-dose activity, negative = inhibition, most hits filed as inhibitors
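Pol iota at 10 nM preincubated 15 min with compounds at room temperature; reaction started with fluorescent substrate, 50 nM final. Fluorescence read kinetically at 0 and 10 min; buffer-only wells as negative control.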
POLB inh = inhibitors of human DNA polymerase beta. P06746. Pol beta primer extension/strand displacement, fluorescence kinetic. Potency, µM (top dose mostly 114 µM), without a hit: at the top dose activity change, negative = inhibition, hits mostly inhibitors. hit rate 1.3% among 340,000. AID 485314; further: on the % scale 0 is the no-effect control and ±100 the full control effect
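Values derive from four-parameter Hill fits of normalized kinetic data: reads at 0 and 10 min following addition of 50 nM substrate to 10 nM Pol beta preincubated 15 min with compound.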
WRN helicase inh = WRN helicase (human) inhibition | Q14191 | WRN helicase unwinding, fluorescent forked duplex, kinetic | Potency, µM (titrated, usually from 114 µM), for inactives: at the top dose activity change, negative = inhibition, actives largely listed as inhibitors | hit rate 0.46% among 360,000 | AID 651768; further: on the % scale 0 is the no-effect control and ±100 the full control effect; nearly all actives have a fitted effect of over 55% in size
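Kinetic red-fluorescence monitoring (525/598 nm) tracks WRN helicase activity after 100 nM fluorophore-quencher forked duplex and 2 mM ATP are added to 20 nM enzyme pretreated 15 min at room temperature with compound.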
FEN1 inh = inhibitors of human flap endonuclease 1 | P39748 | Recombinant FEN1 flap cleavage, fluorescence, 15 min | Potency, µM (top dose mostly 114 µM), without a hit: at the top dose activity change, negative = inhibition, hits mostly inhibitors | hit rate 0.35% among 390,000; further: on the % scale 0 is the no-effect control and ±100 the full control effect; nearly all actives have a fitted effect of over 65% in size
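Read-out was taken twice, immediately and after 15 min, following addition of 50 nM substrate to 10 nM FEN1 that had sat with test compound for 15 min at room temperature. Curves came from a four-parameter Hill model.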
Pol eta inh = inhibitors of human DNA polymerase eta | recombinant Pol eta, fluorescent DNA replication assay | Potency, µM (series often up to 114 µM), for the others: at the top dose activity change, negative = inhibition, most hits filed as inhibitors | hit rate 1.2% among 390,000 | AID 588591; further: on the % scale 0 is the no-effect control and ±100 the full control effect
Target sequence (Q9Y253 whole entry, looked up): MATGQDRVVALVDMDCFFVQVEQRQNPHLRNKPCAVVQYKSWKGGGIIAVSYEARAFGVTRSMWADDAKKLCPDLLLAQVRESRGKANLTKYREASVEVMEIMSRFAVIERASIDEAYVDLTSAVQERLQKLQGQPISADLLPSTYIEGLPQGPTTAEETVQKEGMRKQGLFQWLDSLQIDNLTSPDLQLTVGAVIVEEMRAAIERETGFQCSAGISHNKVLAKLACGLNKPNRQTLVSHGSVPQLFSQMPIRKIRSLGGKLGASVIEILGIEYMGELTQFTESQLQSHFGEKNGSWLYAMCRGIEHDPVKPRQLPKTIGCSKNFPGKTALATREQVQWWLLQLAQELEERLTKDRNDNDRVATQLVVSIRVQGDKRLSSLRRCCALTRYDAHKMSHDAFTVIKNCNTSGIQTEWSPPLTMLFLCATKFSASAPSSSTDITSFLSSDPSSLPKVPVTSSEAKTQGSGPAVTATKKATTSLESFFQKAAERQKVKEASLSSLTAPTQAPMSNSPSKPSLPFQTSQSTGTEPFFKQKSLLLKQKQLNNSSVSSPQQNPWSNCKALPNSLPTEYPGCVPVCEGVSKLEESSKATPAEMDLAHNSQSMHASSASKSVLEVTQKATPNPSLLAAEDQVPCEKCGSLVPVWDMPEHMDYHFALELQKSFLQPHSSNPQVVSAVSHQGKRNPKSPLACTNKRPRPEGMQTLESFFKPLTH
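Pol eta at 10 nM preincubated with compounds 15 min at room temperature; reaction started with fluorescent substrate (50 nM final) and read kinetically at 0 and 10 min.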
* marks the source's active call; other numbers are inactive results; ? = inconclusive; . = no result shown; [ ] = another dose, or the depositor's remark. Hits are enriched below; roughly 2.4% of the tested compounds scored in any of these assays. The call rests on the fitted dose curve; in most records, active means well fitted curve in the direction sought with a large enough effect; inconclusive means small, poorly fitted or top-dose-only effect, or another doubt; inactive means no such curve, though single readings can be large; an effect the other way counts as inactive or inconclusive. Potency means the concentration at half of the fitted maximal effect.

SMILES | POLK inh | POLI inh | POLB inh | WRN helicase inh | FEN1 inh | Pol eta inh
CC(=O)NCCNc1ncnc2ccc(-c3ccc(C(=O)N(C)C)cc3)cc12 | -9%[60.1 µM] | . | . | . | . | .
O=C(C1CCC(Cn2c(=O)c3sccc3n(Cc3ccc(F)cc3)c2=O)CC1)N1CCOCC1 (stereo not given) | 25% | -3% | 4% | . | 17% | -14%
COc1ccc(C2/C=C\CN([S+](=O)([O-])c3ccc4ccccc4c3)C(C)C(=O)N2Cc2ccc(F)cc2)cc1 (stereo not given) | 0% | -3% | . | . | -15% | .
COc1ccc(N2CCN(CCCNC(=O)c3nnc(Cc4ccc(F)cc4)o3)CC2)cc1 | -11% | -12% | -3% | . | 15% | -19%
Cc1ccc(-c2cc(C(F)(F)F)n3nc(-c4cccc(Br)c4)cc3n2)cc1 | ? | 89µM* | 44% | . | -21% | -5%
NC(=O)COC(=O)c1c2c(nc3ccccc13)CCCC2 | -2% | 94% | 26% | -26% | 4% | -12%
Cc1ccc(C(=O)N/N=C/c2c(O)ccc3ccccc23)cn1 | -6% | ? | 50µM* | -1%[11.6 µM] | -25% | 50µM*
CC(=O)Nc1cccc(-c2nc3ccc(NC(C)=O)cc3[nH]2)c1 | ? | ? | 45µM* | -9% | ? | ?
CSc1nc(=S)cc(C)[nH]1 | 6% | ? | 2% | 40µM* | -13% | -2%
COc1ccccc1C1c2ccc3ccccc3c2Oc2ncn(CCN(C)C)c(=N)c21 (stereo not given) | -2% | 32% | 27% | 17% | -13% | -22%
CC(C)CNC(=O)c1cccc(NC(=O)c2ccc(NC(=O)c3ccco3)cc2)c1 | -14% | ? | 25µM* | -14% | -6% | -9%
COc1ccc2c(COC(=O)CC3Sc4ccccc4NC3=O)cc(=O)oc2c1 (stereo not given) | -23% | ? | 35µM* | -13%[11.6 µM] | -3% | 20µM*
O=C1NC(=Nc2ccc(O)cc2)S/C1=C/c1ccco1 | -34% | 7% | ? | -10% | -1% | -10%
CC(=O)[C@]1(O)Cc2c(O)c3c(c(O)c2[C@@H](O[C@H]2C[C@H](N)[C@H](O)[C@H](C)O2)C1)C(=O)c1c(O)cccc1C3=O | 10µM* | . | . | . | . | .
COc1ccc(CCNC(=O)c2ccc(N3CCCCS3(=O)=O)cc2)cc1OC | -35% | 79µM* | ? | -13% | 19% | 2%
COc1ccc(NC(=O)C2=C(C)Nc3ncnn3C2c2ccc[nH]2)cc1 (stereo not given) | 5%[60.1 µM] | ? | 79µM* | . | -2% | ?
Cc1cccc(C(=O)Nc2ccc3nc(SCC(=O)N4CCCC4)sc3c2)c1 | -8% | 34% | 0% | . | -14% | -7%
Cc1ccc(S(=O)(=O)NC(=O)c2ccc(-c3ccc(-c4ccccc4)cc3)o2)c(C)c1 | . | . | 56µM* | . | . | .
CNC1C(O)[C@@H]2OC(O[C@@H]3C(O)C(O)C(N)C[C@H]3N)C(N)C[C@H]2O[C@H]1O[C@@H]1OC(CO)C(N)C(O)C1O (stereo not given in full) | 5%[60.1 µM] | . | . | . | . | .
Cn1nc(-c2ccc(OCC(=O)Nc3cccc(C(F)(F)F)c3)cc2)c2ccccc2c1=O | -6% | 12% | ? | . | -8% | 79µM*
CCOC(=O)/C=C1\SCC(=O)N1Cc1nnc(-c2ccccc2Br)o1 | -7% | ? | 22µM* | -18% | -9% | ?
O=c1cc(-c2ccccc2Cl)oc2c(NS(=O)(=O)c3cc(Cl)cc(Cl)c3O)ccc(O)c12 | ? | 40µM* | 45µM* | ? | -36% | 32µM*
COc1ccc(C2CC(=O)N3CN(C4CCCCC4)CSC3=C2C#N)c(OC)c1 (stereo not given) | -3% | 7.9µM* | 1% | . | -13% | -21%
Cc1nc(S(=O)(=O)N2CCN(c3ccc(Cl)cc3)CC2)cn1C | -4%[60.1 µM] | -12% | 1% | . | 21% | -8%
CCc1cccc2c(C(O)(c3c[nH]c4c(CC)cccc34)c3c[nH]c4c(CC)cccc34)c[nH]c12 | -4% | 7% | . | . | 2% | .
SMILES | POLK inh | POLI inh | POLB inh | WRN helicase inh | FEN1 inh | Pol eta inh
O=S(=O)(Nc1ccc(F)c(C(F)(F)F)c1)c1ccc(N2CCCCS2(=O)=O)cc1 | 4%[60.1 µM] | 18% | 0% | . | 3% | -10%
CCOC(=O)Nc1cc2c(c(N)n1)N=C(c1ccccc1)CN2 | -24% | ? | . | 56µM* | ? | ?
CCOc1ccc(C(=O)NC(=S)Nc2cc(C)ccn2)cc1[N+](=O)[O-] | -4% | ? | 32µM* | 0% | -9% | -7%
CC(C)Cc1nnc(NC(=O)c2cc3c(s2)CCC3)s1 | ? | 28µM* | -26% | -12%[11.6 µM] | -1% | -28%
O=Cc1ccc(/C=C2\C=Cc3ccccc32)cc1 | 2% | -3% | . | . | 8% | .
COc1cc(OC)c(/C=C/c2nccc3ccccc23)c(OC)c1 | ? | ? | . | . | 4µM* | .
C/C=C1\COC(C(=O)NC)(C(F)(F)F)C=C1C=C1CCCCC1 (stereo not given) | 14% | 9% | . | . | 0% | .
CCNc1ncc2nc(-c3ccc(F)cc3)c(=O)n(CCc3ccccc3)c2n1 | -5%[60.1 µM] | . | . | . | . | .
COc1ccc(-n2c(-c3ccc(C)cc3)cc3c2CC(C)(C)CC3=O)c(OC)c1 | -3% | 3% | 53% | . | -24% | -14%
COc1ccc2ccc3c(c2c1)N=CC1(O3)N(C)c2ccccc2C1(C)C (stereo not given) | -10% | 5µM* | ? | 79µM* | ? | -18%
C=C1CC2C(=O)N(Cc3cc(OC)ccc3OC)C(C(=O)OCC)C1N2C (stereo not given) | 4% | -13% | . | . | -14% | .
O=C(Nc1c(Cl)cc([N+](=O)[O-])cc1Cl)c1cc(Cl)cc(Cl)c1O | -4% | 19% | . | . | -1% | .
Nc1ccc2c(c1)C/C(=C/c1ccco1)C2=O | -20% | ? | 5.6µM* | -34% | -24% | ?
COc1ccc2ccccc2c1/C=N/Nc1cccc(C(=O)O)c1 | -32% | 78% | -21% | -32% | -6% | 7%
O=S(=O)(O)c1cccc(N=Nc2c(O)ccc3ccccc23)c1 | -11% | 11% | ? | -15% | ? | ?
CCOC(=O)c1cc2c(=O)n3ccccc3nc2n(Cc2ccco2)c1=NC(=O)c1cccnc1 | -38% | ? | 18µM* | ? | -2% | ?
O=C(CSCc1ccc(Cl)cc1)Nc1ccc2c(c1)OCCO2 | -17% | 9% | 2% | -13% | -21% | -11%
O=C(CNC(=O)c1cccc(S(=O)(=O)N2CCc3ccccc32)c1)Nc1ccccc1Br | -3% | 0% | . | 0% | 2% | -11%
Cc1ccc(Nc2ccc(N)cc2S(=O)(=O)O)cc1 | -1% | ? | ? | -30% | -26% | 40µM*
Cc1ccc(SCc2nc(-c3ccc(C(=O)Nc4cc(C)ccc4C)cc3)oc2C)cc1 | -15% | 17% | -2% | . | 16% | -9%
O=C(O)c1ccc2c(c1)C(=O)N(N1C(=O)c3ccccc3C1=O)C2=O | -12% | 18% | 25µM* | -22% | -5% | -4%
O=C(NCCc1ccccc1)c1sc2ncccc2c1-n1cccc1 | -9%[60.1 µM] | 26% | 3% | . | ? | -23%
COc1cccc(CNC(=O)CSc2cc(C)[nH]c(=O)n2)c1 | -6%[60.1 µM] | 6% | -12% | . | -3% | 2%
C=C(C)C(=O)Nc1cccc(C2=NOC3(C2)C[C@@H](C(N)=O)N(C(=O)c2ccc(OC)cc2)C3)c1 (stereo not given in full) | 14µM* | 7.1µM* | 2.8µM* | ? | ? | 2.8µM*
